Measured values taken from PubChem BioAssay (NCI).
The panel holds about 83,000 compounds, 20% with a hit somewhere; the sample as a whole holds those more often.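 Values shown are percent growth following 48 h exposure of cells in 96-well plates to a single concentration of compound; below 10 was considered active.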 Calls of active or inactive are those of the source.

system: HL-60(TB) leukemia; test: NCI-60 one-dose screen, 48 h (100 = growth as untreated, 0 = no growth, -100 = all killed); settings: 10 µM unless noted

Compound | growth
COc1ccc2c(c1)oc1c3[nH]c4ccccc4c3c3c(c21)C(=O)N(O)C3=O | 53.3% (inactive)
CCCCCc1ccc(S(=O)(=O)Nc2cccc(-c3csc(NC(=O)CCCCCN4CCN(C)CC4)n3)c2)cc1 | -41.5% (active)
N=C1CC(=O)NN1C(=O)CSc1nc2sc3c(c2c(=O)n1-c1ccc(Cl)cc1)CCCC3 | 108% (inactive)
O=C(NNc1nc2cc(F)ccc2n2c(CN3CC4(COC4)C3)ccc12)c1cnccn1 | -30.1% (active)
O=C1C(SCc2ccccc2)=C(Cl)CN1c1ccc(Cl)cc1 | 44% (inactive)
O=S1SC(c2ccccc2)=NN1c1cc(F)cc(F)c1 (configuration not stated) | 32.2% (inactive)
Cc1cc2nc3c4cc(Cl)ccc4n(CC(=S)NCCN(C)C)c3nc2cc1C | -63.4% (active)
O=c1[nH]c2ccc(Cl)cc2cc1CSc1ccccc1Nc1nccc(-c2ccc(Cl)cc2)n1 | 78.5% (inactive)
CN1CCN(c2ccc(Nc3nc(NCCCNS(=O)(=O)c4ccc(F)cc4)c4sccc4n3)cc2)CC1 | 28.8% (inactive)
Cn1ccnc1C(=O)/C=C/c1ccc(NC(=O)c2c(F)c(F)c(F)c(F)c2F)cc1 | 78.3% (inactive)
Nc1nc(-c2cccc([N+](=O)[O-])c2)c(N=Nc2cccc(Cl)c2)s1 | 56.4% (inactive)
O=c1oc2ccc(-c3ccc(F)cc3F)cc2c(=O)n1-c1ccc(Br)cc1F | 58.8% (inactive)
NC(N)=Nc1ccc(Oc2cccc(NC(N)=Nc3ccc(Cl)c(C(F)(F)F)c3)c2)cc1 | 27.8% (inactive)
COc1ccc(/C=C/C(=O)c2ccc(NC(=O)CSc3nnc(-c4ccc5nc(-c6ccc(Cl)cc6)[nH]c5c4)o3)cc2)cc1 | 78.6% (inactive)
Cc1cc(Br)ccc1-n1cc(C#N)c(N)c1C(=O)c1ccc(Br)cc1 | 110% (inactive)
CCN(CC)CCN1C(=O)c2c(c3c4cc(Br)ccc4[nH]c3c3ccc4ccccc4c23)C1=O | -35% (active)
O=C(Nc1cccc(Cl)c1)Nc1nc2ccc([N+](=O)[O-])cc2s1 | -40% (active)
CCn1c(SCC(=O)Nc2cccc(C(=O)/C=C/c3ccc(C)cc3)c2)nc2ccccc2c1=O | 92% (inactive)
C[C@H]1[C@H](C)CC[C@]2(COC(=O)c3cccnc3)CC[C@]3(C)C(=CC[C@@H]4[C@@]5(C)CCCNC(C)(C)[C@@H]5CC[C@]43C)[C@H]12 | 23.9% (inactive)
NC(=O)c1c(NC(=O)c2ccc(C3CCCCC3)cc2)sc2c1CCC(=O)C2 | 7.79% (active)
Nc1cc(-c2c[nH]c3ccc(Cl)cc23)nc2cc(-c3c[nH]c4ccc(Cl)cc34)nn12 | 43.9% (inactive)
Cc1cc(-c2ccc3nc(N)sc3c2)nc2ccc3[nH]ncc3c12 | 25.8% (inactive)
Cc1nc(-c2cc3ccccc3oc2=O)ccc1C(=O)/C=C/c1ccc(Cl)c(Cl)c1 | 97.9% (inactive)
C/C=C/[C@@H]1C=C[C@@H]2C[C@H](C)CC[C@H]2[C@]1(C)/C(O)=C1/C(=O)[C@H](CO)N(C)C1=O | 62.7% (inactive)
c1cn2c(ccc3nc(-c4cn[nH]c4)c4c(c32)CCCC4)n1 | 73.8% (inactive)
CC1(C)NCCC[C@]2(C)[C@H]3C/C(=N\O)C4[C@@H]5C[C@@](C)(CO)CC[C@]5(C)CC[C@@]4(C)[C@]3(C)CC[C@@H]12 (some centres not stated) | 68.9% (inactive)
CC(C)(C)c1ccc(C(=O)Nc2sc3c(c2C(N)=O)CCC(O)C3)cc1 (configuration not stated) | 37.2% (inactive)
